Bioassay records: PubChem, The Scripps Research Institute Molecular Screening Center
Hits are enriched below; roughly 4.1% of the tested compounds scored in any of these assays.
PRMT1 inh: PRMT1 (human) inhibition, primary screen | recombinant PRMT1, activity-based probe fluorescence polarization | inhibition, % at 2.79 µM | 1.3% of 370,000 active;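 active = inhibition above about 21% made by adding two undisclosed values, limit read from the data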
ABHD5 PLIN5 PPI: blocks binding of human ABHD5 to perilipin-5; Split G. princeps luciferase complementation, luminescence, 4 h; Q00G26+Q8WTS1; AID 602281; 0.78% of 360,000 active; inhibition, % at 4 µM;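 active = inhibition above the mean inhibition across every tested compound plus 3 SD, cut at about 22% in these data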;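 also: 0% = DMSO only wells and the 100% control is not disclosed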
Target sequence (Q00G26 whole entry, looked up): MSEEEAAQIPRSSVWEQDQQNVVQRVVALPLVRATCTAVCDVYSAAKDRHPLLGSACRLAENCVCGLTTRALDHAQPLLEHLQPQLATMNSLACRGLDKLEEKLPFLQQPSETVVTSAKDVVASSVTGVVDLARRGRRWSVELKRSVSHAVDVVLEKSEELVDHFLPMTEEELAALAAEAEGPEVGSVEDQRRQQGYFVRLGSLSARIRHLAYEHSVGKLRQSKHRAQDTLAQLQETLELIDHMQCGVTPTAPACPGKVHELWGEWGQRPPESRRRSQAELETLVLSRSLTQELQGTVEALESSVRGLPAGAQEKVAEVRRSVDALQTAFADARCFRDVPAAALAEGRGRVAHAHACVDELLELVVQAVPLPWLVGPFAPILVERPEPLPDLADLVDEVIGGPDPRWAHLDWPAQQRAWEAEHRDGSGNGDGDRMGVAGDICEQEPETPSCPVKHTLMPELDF
Target sequence (Q8WTS1 whole entry, looked up): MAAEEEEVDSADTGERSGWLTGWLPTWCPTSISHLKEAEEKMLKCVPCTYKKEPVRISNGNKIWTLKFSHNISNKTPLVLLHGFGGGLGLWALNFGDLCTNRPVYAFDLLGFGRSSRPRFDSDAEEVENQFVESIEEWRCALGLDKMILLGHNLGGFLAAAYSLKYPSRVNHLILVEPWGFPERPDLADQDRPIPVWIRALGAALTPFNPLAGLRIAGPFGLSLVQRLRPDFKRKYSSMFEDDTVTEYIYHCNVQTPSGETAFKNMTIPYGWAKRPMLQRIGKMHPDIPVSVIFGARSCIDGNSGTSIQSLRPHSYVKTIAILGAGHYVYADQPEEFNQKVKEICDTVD
LEDGF integ inh: blocks HIV-1 LEDGF/p75-dependent DNA integration; TR-FRET IN-LEDGF/p75 DNA integration, Eu/Cy5; inhibition, % at 3.7 µM; 0.64% of 370,000 active;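 active = inhibition above the screen-wide mean plus 3 SD, cut at about 13% in these data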;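 also: signal is the Cy5 over europium emission ratio at 671 and 618 nm; 0% = plate median of compound wells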
MBD2 inh: blocks human MBD2 binding to methylated DNA; Q9UBB5; TR-FRET, MBD2 binding to methylated oligonucleotide; inhibition, % at 4.4 µM; 0.31% of 370,000 active; AID 686964; in the data active = inhibition above about 13%
rCAG binder: binds r(CAG) RNA repeats; r(CAG) RNA repeat, TO-PRO-1 dye displacement fluorescence; inhibition, % at 3 µM; 1.3% of 370,000 active;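 active = inhibition above the plate cutoff, the mean of all test compounds on that plate plus 3 SD, cut at about 35% in these data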;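 also: 0% = DMSO alone and 100% = 100 µM mitoxantrone as full dye displacement; higher means more dye released from RNA so lower well fluorescence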
UHRF1 MBD2 ctr: UHRF1 methyl-DNA binding inhibition; UHRF1 binding to methylated oligo, TR-FRET; inhibition, % at 4.4 µM; 0.75% of 370,000 active; AID 687016; in the data active = inhibition above about 21%;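 also: UHRF1 SRA domain binding a hemimethylated CpG hairpin DNA probe; 0% = median of test compound wells and 100% = reference inhibitor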
Numbers without * were called inactive.

For Cc1cccc(NC(=O)Nc2c(-c3ccc(C(F)(F)F)cc3)nc3ncccn23)c1 the results were PRMT1 inh 4, LEDGF integ inh 2, MBD2 inh -2, rCAG binder 9 and UHRF1 MBD2 ctr 0.
`Fc1ccccc1-c1n[nH]c(=S)n1/N=C/c1c[nH]c2ccccc12` gave PRMT1 inh 24*, ABHD5 PLIN5 PPI -8, LEDGF integ inh -3, MBD2 inh 3, rCAG binder 18 and UHRF1 MBD2 ctr 3.
`CN(C)c1ccc(C(=O)Nc2ccc(S(=O)(=O)Nc3nccs3)cc2)cc1` gave PRMT1 inh 0, ABHD5 PLIN5 PPI 5, LEDGF integ inh 2, MBD2 inh 1, rCAG binder 35* and UHRF1 MBD2 ctr -8.
For Cc1cc(-n2c(C)cc(C(=O)CSc3ccc4c(c3)OCCO4)c2C)no1 the results were PRMT1 inh 22*, ABHD5 PLIN5 PPI -20, LEDGF integ inh 2, MBD2 inh 2, rCAG binder 1 and UHRF1 MBD2 ctr 4.
For CN(C)S(=O)(=O)N1C(=O)c2ccccc2C1=O the results were PRMT1 inh -2, ABHD5 PLIN5 PPI 3, LEDGF integ inh 10, MBD2 inh -11, rCAG binder 1 and UHRF1 MBD2 ctr 1.
COc1ccccc1C(=O)COC(=O)c1ccc(N(C)C)cc1 was read as PRMT1 inh 5, ABHD5 PLIN5 PPI 4, LEDGF integ inh 1, MBD2 inh 3, rCAG binder 0 and UHRF1 MBD2 ctr 100*.
For CCC(=O)N1CCc2cc(Br)c(S(=O)(=O)NC3CCN(Cc4ccccc4)CC3)cc21 the results were PRMT1 inh -2, LEDGF integ inh -2, MBD2 inh 1, rCAG binder 2 and UHRF1 MBD2 ctr 3.
For Cc1cc(=O)[nH]c(SCC(=O)NC2CCCCCC2)n1 the results were PRMT1 inh 1, ABHD5 PLIN5 PPI 0, LEDGF integ inh -3, MBD2 inh 3, rCAG binder -1 and UHRF1 MBD2 ctr -1.
For O=C(CNC(=O)c1ccc(-c2ccccc2)cc1)OCc1ccc(Br)cc1 the results were PRMT1 inh -1, ABHD5 PLIN5 PPI -3, LEDGF integ inh 3, MBD2 inh 6, rCAG binder 0 and UHRF1 MBD2 ctr 26*.
`CCCN1C(=O)SC(CC(=O)Nc2ccccc2)C1=O` (configuration not stated) gave PRMT1 inh 6, ABHD5 PLIN5 PPI -2, LEDGF integ inh -5, MBD2 inh 0, rCAG binder -2 and UHRF1 MBD2 ctr -4.
CC(C)NCC(O)c1ccc(NS(C)(=O)=O)cc1 (configuration not stated) was read as PRMT1 inh -1, ABHD5 PLIN5 PPI 1, LEDGF integ inh 2, MBD2 inh 2, rCAG binder 0 and UHRF1 MBD2 ctr -2.
`C[C@@H]1C[C@H]2[C@@H](Cc3ccccc3)C(=O)N3[C@H](c4ccccc4)[C@H](C)C[C@H]3[C@@H](Cc3ccccc3)C(=O)N2[C@@H]1c1ccccc1` gave PRMT1 inh -3, LEDGF integ inh -1, MBD2 inh 5, rCAG binder 6 and UHRF1 MBD2 ctr -2.
For C[C@H]1C2CC(OC(=O)Nc3ccc(C#N)cc3)C(C2)[C@H]2CCCCN21 (some centres not stated) the results were PRMT1 inh 2, LEDGF integ inh -1, MBD2 inh 0, rCAG binder 8 and UHRF1 MBD2 ctr -2.
Screening Cc1ccc(S(=O)(=O)Nc2cccc(C(=O)NCC(C)(C)N3CCOCC3)c2)cc1F returned PRMT1 inh 3, ABHD5 PLIN5 PPI 9, LEDGF integ inh -5, MBD2 inh -1, rCAG binder -3 and UHRF1 MBD2 ctr 3.
`CC(=O)c1cc(C#N)c(N2CCOCC2)nc1C` gave PRMT1 inh -4, ABHD5 PLIN5 PPI 1, LEDGF integ inh -2, MBD2 inh 0, rCAG binder -3 and UHRF1 MBD2 ctr 34*.
For CC1=NN(c2ccccc2)C(=O)C1=Cc1ccccc1 the results were PRMT1 inh 0, ABHD5 PLIN5 PPI -15, LEDGF integ inh 12, MBD2 inh 5, rCAG binder 10 and UHRF1 MBD2 ctr 16.
CCOC(=O)[C@]12CCCCC/C=C\1N(Cc1ccc(OC)cc1)C(=O)[C@H]2CC(=O)NCC12CC3CC(CC(C3)C1)C2 was read as PRMT1 inh 3, LEDGF integ inh -2, MBD2 inh 0, rCAG binder 8 and UHRF1 MBD2 ctr -2.
Screening C[C@@H]1CN(c2ccc(N3CCNC[C@@H]3C)cc2C#N)CCN1Cc1ccccc1 returned PRMT1 inh 0, LEDGF integ inh -2, MBD2 inh -3, rCAG binder 8 and UHRF1 MBD2 ctr 2.
`COc1ccc(S[C@]2(C(=O)N3CCOCC3)CC(=O)N(c3ccsc3)[C@@H]2c2ccc(OC)cc2)cc1` gave PRMT1 inh 0, LEDGF integ inh 3, MBD2 inh -1, rCAG binder 4 and UHRF1 MBD2 ctr 1.
`CCOC(=O)c1c(/N=C/N(C)C)sc2c1CCC2` gave PRMT1 inh 3, ABHD5 PLIN5 PPI 0, LEDGF integ inh -1, MBD2 inh 4, rCAG binder -1 and UHRF1 MBD2 ctr 95*.
O=C(CN1c2cccc3cccc(c23)S1(=O)=O)Nc1ccccc1 was read as PRMT1 inh -3, ABHD5 PLIN5 PPI 0, LEDGF integ inh 7, MBD2 inh -9, rCAG binder 3 and UHRF1 MBD2 ctr 69*.
`CC(=O)N1c2ccccc2Sc2ccccc21` gave PRMT1 inh 1, ABHD5 PLIN5 PPI 8, LEDGF integ inh -3, MBD2 inh 1, rCAG binder -3 and UHRF1 MBD2 ctr -3.
CN1/C(=C/C(=O)c2nc(S(C)(=O)=O)ncc2Cl)C(C)(C)c2ccccc21 was read as ABHD5 PLIN5 PPI 69*.
Screening Cc1ccc(-c2cc(-c3ccccc3Cl)c(C#N)c(N)n2)o1 returned PRMT1 inh 22*, ABHD5 PLIN5 PPI 4, LEDGF integ inh 3, MBD2 inh 2, rCAG binder 22 and UHRF1 MBD2 ctr 0.
COc1ccc(C(=O)/C=C(\C)Nc2ccc3c(c2)OCO3)cc1 was read as PRMT1 inh 22*, ABHD5 PLIN5 PPI -2, LEDGF integ inh 4, MBD2 inh -3, rCAG binder 6 and UHRF1 MBD2 ctr -4.
CCOC(=O)C1CCN(C(=O)C(Cc2ccc3c(c2)OCO3)NC(C)=O)CC1 (configuration not stated) was read as PRMT1 inh -1, LEDGF integ inh -2, MBD2 inh 3, rCAG binder 5 and UHRF1 MBD2 ctr -1.
For COc1ccc(NS(=O)(=O)c2cc(NC(=O)CCc3ccccc3)ccc2N2CCOCC2)cc1 the results were PRMT1 inh 0, ABHD5 PLIN5 PPI -6, LEDGF integ inh -1, MBD2 inh 6, rCAG binder 7 and UHRF1 MBD2 ctr 31*.
For Cc1csc(NC(=O)c2cc(C)nc3ccccc23)n1 the results were PRMT1 inh 2, ABHD5 PLIN5 PPI 0, LEDGF integ inh -4, MBD2 inh -1, rCAG binder 0 and UHRF1 MBD2 ctr -2.
